The values that follow come from PubChem BioAssay (NCATS).

“And” between values parts separate entries of the source, which are not always exact repeats. Identical values can stand only once. Records with an inconclusive call do not appear. The source made the active and inactive calls. Calls come from the whole dose curve; as a rule, active = well fitted cell-killing curve with a large enough effect; inconclusive = small, poorly fitted or top-dose-only effect, or effect the other way; inactive = no such curve, though single readings can be large or run the other way.
Potency is the fitted concentration of half-maximal effect.

A short description of the experiment: Quantitative High-Throughput drug screen in 47 multiple myeloma cell lines against the NCATS MIPE library collection: Karpas25_ECACC cell viability assay (AID 1918968; note: nearly all actives have a fitted effect of over 35% in size). As to conditions: Karpas25 myeloma viability, CellTiter-Glo ATP, 48 h; series mostly up to 45.8 µM. The text has this:
PI: Beverly A. Mock Ph.D.
Laboratory of Cancer Biology and Genetics,
Center for Cancer Research, National Cancer Institute,
National Institute of Health, Bethesda, Maryland
Drug resistance and disease progression are common in multiple myeloma (MM) patients, underscoring the need for new therapeutic combinations. […] We hypothesized that effective combinations would reduce MYC expression and enhance p16 activity. […] These preclinical data identify potentially useful drug combinations for evaluation in drug-resistant MM and reveal potential mechanisms of combined drug sensitivity.
Described herein is the primary MIPE qHTS used to cherrypick compounds. Validated compounds were then further tested for potential synergistic activiy.
[1] Peat TJ, Gaikwad SM, Dubois W, Gyabaah-Kessie N, Zhang S, Gorjifard S, Phyo Z, Andres M, Hughitt VK, Simpson RM, Miller MA, Girvin AT, Taylor A, Williams D, D'Antonio N, Zhang Y, Rajagopalan A, Flietner E, Wilson K, Zhang X, Shinn P, Klumpp-Thomas C, McKnight C, Itkin Z, Chen L, Kazandijian D, Zhang J, Michalowski AM, Simmons JK, Keats J, Thomas CJ, Mock BA. Drug combinations identified by high-throughput screening promote cell cycle transition and upregulate Smad pathways in myeloma. Cancer Lett. 2023 Aug 1;568:216284. doi: 10.1016/j.canlet.2023.216284. Epub 2023 Jun 24. PMID: 37356470; PMCID: PMC10408729.
SEQUENCE No. (e.g., 1, 2, 3, etc.); […] (e.g., Cells, Incubation, Reagent, etc.); VALUE and DESCRIPTION.
1; Cells; 5 uL; white, solid bottom 1536-well Greiner assay plate.
2; Compounds; 23 nL; Kalypsis pin tool (Wako USA) equipped with a 1536-well pin head to transfer to the assay plates.
3; Incubation; 48 hours; 37C incubation.
4; Reagent;5uL; CellTiter Glo (Promega).
5; Detector; 425V; Luminescence; Viewlux PerkinElmer.
NOTES (numbers refer to Sequence numbers above)
1. The cell-based screening methods employed in this study were like those previously published. Briefly, the corresponding myeloma cell lines were screened in 1,536-well plates with 500 cells, 5-uL per well for inhibition of cell viability (assessed by measuring ATP levels with CellTiterGlo).
2. NCATS MIPE 4.0 library of approved and investigational drugs were added using the Kalypsis pin tool. Wells treated with DMSO only for 100% viability and media only wells for 0% viability were used as controls.
3. The assay plates were covered and incubated for 48 hours in a 37C, 5% CO2 incubator with controlled humidity.
4. After 48 hours, CellTilter-GloTM luminescent substrate mix (Promega) reagent was added to the assay plate and plates we incubated for 5 min at room temperature.
5. Signal was measured as median relative luminescence units on a ViewLux (PerkinElmer) multiplate reader.
[1] Heske CM, Davis MI, Baumgart JT, Wilson K, Gormally MV, Chen L, Zhang X, Ceribelli M, Duveau DY, Guha R, Ferrer M, Arnaldez FI, Ji J, Tran HL, Zhang Y, Mendoza A, Helman LJ, Thomas CJ. Matrix Screen Identifies Synergistic Combination of PARP Inhibitors and Nicotinamide Phosphoribosyltransferase (NAMPT) Inhibitors in Ewing Sarcoma. Clin Cancer Res. 2017 Dec 1;23(23):7301-7311. doi: 10.1158/1078-0432.CCR-17-1121. Epub 2017 Sep 12. PMID: 28899971; PMCID: PMC6636827.
As to `NC(=O)c1cnccn1`, the Potency entry is “inactive”.

For `CCCn1c(=O)c2[nH]c(C34CC5CC3C[C@@H](C5)C4)nc2n(CCC)c1=O`, the Potency entry is “inactive”.

As for `Cn1cnc([N+](=O)[O-])c1Sc1ncnc2nc[nH]c12`, the Potency is 16.6 µM (active).

In the case of `Oc1cccc(-c2nc(N3CCOCC3)c3oc4ncccc4c3n2)c1`, the Potency is 0.054 µM (active).

Take `CCC(=O)N[C@H]1CC[C@H](C(=O)N(C)c2ccc(-c3nc4ccccc4o3)cc2)C1`: the Potency is 7.43 µM (active).

For the compound `Cc1c(CN2CCN(C(=O)C(C)C)CC2)sc2c(N3CCOCC3)nc(-c3cnc(N)nc3)nc12`, the Potency is 0.059 µM (active).

As for `CCCc1nc2c(C)cc(-c3nc4ccccc4n3C)cc2n1Cc1ccc(-c2ccccc2C(=O)O)cc1`, the Potency result is “inactive”.

For `Cc1[nH]c(=O)c(C#N)cc1-c1ccncc1`, the Potency was 9.35 µM (active).

Take `CCOc1ccc(Cc2cc([C@@H]3O[C@H](CO)[C@@H](O)[C@H](O)[C@@H]3O)ccc2Cl)cc1`: the Potency was 18.7 µM (active).

Consider `Nc1nc2[nH]cc(CCc3ccc(C(=O)N[C@@H](CCC(=O)O)C(=O)O)cc3)c2c(=O)[nH]1`, for which the Potency entry was “inactive”.

For the compound `CS(=O)(=O)c1ccc(C(=O)Nc2ccc(Cl)c(-c3ccccn3)c2)c(Cl)c1`, the Potency is 9.35 µM (active).

`CC(c1cc2ccccc2s1)N(O)C(N)=O` (stereo not given): the Potency entry is “inactive”.

`CC[C@H](Nc1ncnc2nc[nH]c12)c1nc2cccc(F)c2c(=O)n1-c1ccccc1`: the Potency is 11.8 µM (active).

For `S=C(NCc1ccc2c(c1)OCO2)N1CCN(c2ncnc3c2oc2ccccc23)CC1`, the Potency was 0.303 µM (active).

As to `CS(=O)(=O)c1cccc(CNc2nc(Nc3ccc4c(c3)CCC(=O)N4)ncc2C(F)(F)F)c1`, the Potency was 18.7 µM (active).

`O=C(O)[C@@H](c1ccc(OCc2ccc3ccccc3n2)cc1)C1CCCC1`: the Potency result is “inactive”.

As for `CNC(=O)c1ccc(N2C(=S)N(c3ccc(C#N)c(C(F)(F)F)c3)C(=O)C2(C)C)cc1F`, the Potency is 18.7 µM (active).

For `Cn1cnc2c(F)c(Nc3ccc(Br)cc3Cl)c(C(=O)NOCCO)cc21`, the Potency is 16.6 µM (active).

With `O=C(O)COCCN1CCN(C(c2ccccc2)c2ccc(Cl)cc2)CC1` (stereo not given), the Potency result was “inactive”.

Take `O=C1[C@H](Cc2ccc(O)cc2)N2C(=O)CCN(C(=O)NCc3ccccc3)[C@H]2CN1Cc1cccc2ccccc12`: the Potency was 14.8 µM (active).

As for `Cc1cn[nH]c1`, the Potency was 0.59 µM (active).

As for `CCc1ccc(CCOc2ccc(CC3SC(=O)NC3=O)cc2)nc1` (stereo not given), the Potency entry was “inactive”.

In the case of `CCOc1cc(C=C2C(=O)N(c3ccccc3)N=C2C)cc(Cl)c1OCC(=O)OC`, the Potency is 8.33 µM (active).

For the compound `C[C@@H]1CN(Cc2ccc(F)cc2)[C@@H](C)CN1C(=O)c1cc2c(C(=O)C(=O)N(C)C)cn(C)c2cc1Cl`, the Potency was 9.35 µM (active).

As for `COc1nc(-c2ccc3c(c2)OCO3)n(-c2ccc(NC(=O)CSc3ccccc3)cc2)n1`, the Potency entry is “inactive”.

Consider `CCc1cncnc1N1CCN(Cc2nc3ccc(C(F)(F)F)cc3[nH]2)CC1`, for which the Potency is 5.26 µM (active).

With `COc1ccc(COc2cc3oc(=O)c4cc(C(C)O)ccc4c3cc2OC)cc1` (stereo not given), the Potency was 18.7 µM (active).

As for `O=c1[nH]cnc2[nH]ncc12`, the Potency entry is “inactive”.

As to `CC(C)(Sc1ccc(CCN(CCCCC2CCCCC2)C(=O)NC2CCCCC2)cc1)C(=O)O`, the Potency result was “inactive”.

As for `CCc1cc(Nc2nccc(-c3c(-c4ccc(OC)c(C(=O)Nc5c(F)cccc5F)c4)nc4ccccn34)n2)c(OC)cc1N1CCC(N2CCN(S(C)(=O)=O)CC2)CC1`, the Potency is 7.43 µM (active).

Regarding `O=C1CCC(N2C(=O)c3ccccc3C2=O)C(=O)N1` (stereo not given), the Potency result was “inactive”.

Turning to `CN(C)C(=O)c1ccc(S(=O)(=O)c2ccc(NC(=O)[C@@](C)(O)C(F)(F)F)c(Cl)c2)cc1`, the Potency was 3.72 µM (active).

`COc1ccc2nc(S(=O)Cc3ncc(C)c(OC)c3C)[nH]c2c1` (stereo not given): the Potency entry is “inactive”.

Consider `CO[C@@H]1[C@H](N(C)C(=O)c2ccccc2)C[C@H]2O[C@]1(C)n1c3ccccc3c3c4c(c5c6ccccc6n2c5c31)C(=O)NC4`, for which the Potency is 2.35 µM (active).

For `CC(C=CC1=C(C)CCCC1(C)C)=CC=CC(C)=CC(=O)O`, the Potency is 16.6 µM (active) and 18.7 µM (active).

As for `O=S(=O)(N=Cc1c(O)ccc2ccccc12)c1cccs1`, the Potency is 1.05 µM (active).

As to `COc1cccc2cc(-c3nc(C4CCC(C(=O)O)CC4)n4ncnc(N)c34)[nH]c12` (stereo not given), the Potency was 0.662 µM (active).

On to `CCn1c(-c2nonc2N)nc2cnc(Oc3cccc(NC(=O)c4ccc(OCCN5CCOCC5)cc4)c3)cc21`, for which the Potency was 2.35 µM (active).

With `CCn1cc(C(=O)O)c(=O)c2cc(F)c(N3CCNC(C)C3)c(F)c21` (stereo not given), the Potency result is “inactive”.

As to `CCCS(=O)(=O)Nc1ccc(F)c(C(=O)c2c[nH]c3ncc(-c4ccc(Cl)cc4)cc23)c1F`, the Potency is 9.35 µM (active).
